This is an account of results in PubChem BioAssay AID2284379 (EPA ToxCast).

Records with an inconclusive call do not appear. Calls of active or inactive are those of the source. The calls were made as follows: active = hit-call score of the fitted dose curve at least 0.9, where 1 is the maximum; inconclusive = response in the unintended direction; inactive = score below 0.9.

The experiment can be described thus: ATG_M_32_EcoTox2: Attagene TRANS-FACTORIAL EcoTox-2 HepG2 Assay for M32 Transcription Factor (Internal Marker). The method, then: ATG_EcoTox2 is a cell-based, multiplexed assay created by modifying the existing Attagene TRANS-FACTORIAL system to include a panel of nuclear receptors from some or all the following species: human (Homo sapiens), african clawed frog (Xenopus laevis), rainbow trout (Oncorhynchus mykiss), japanese medaka (Oryzias latipes), and zebrafish (Danio rerio). The ECOTOX2-FACTORIAL format uses HepG2, a human liver cell line, with measurements taken at 24 hours after chemical dosing in a 24-well plate. ATG_M_32_EcoTox2 is one of 29 assay components calculated in the ATG_EcoTox2 assay. It is designed to make measurements of mRNA induction, a form of inducible reporter, as detected with fluorescence intensity signals by Reverse transcription polymerase chain reaction (RT-PCR) and Capillary electrophoresis technology.The assay endpoint ATG_M_32_EcoTox2 was analyzed in the positive analysis fitting direction relative to DMSO as the negative control and baseline of activity. Using a type of inducible reporter, measures of mRNA for gain-of-signal activity can be used to understand the background control at the transcription factor-level as they relate to the gene. Furthermore, this assay endpoint can be referred to as a secondary readout, because this assay has produced multiple assay endpoints where this one serves a background control function. To generalize the intended target to other relatable targets, this assay endpoint is annotated to the background measurement intended target family, where the subfamily is internal marker.
Human liver HepG2 cells are transiently transfected with multiple reporter transcription units (MRTUs) in 6-well plates using FuGene 6 reagent (Roche; 3 ml FuGene/1 mg DNA). The MRTU constructs are regulated by a cis-regulating element (promoter). Each RTU expresses a GAL4-UAS that regulates the transcription of a nearby target reporter gene sequence. A major difference between the CIS and TRANS system is that in CIS activities of endogenous TFs are measured, whereas the TRANS assay evaluates changes in activities of exogenous, chimeric NR-Gal4 proteins. […] At the end of 24 hour incubation, total RNA was isolated using TriZol reagent (Invitrogen). The isolated RNA is then reverse-transcribed using oligo(dT) primer and Mo-MLV reverse transcriptase (Invitrogen) with DNAse I (Ambion) treatment for 30 min. The one-tenth of the produced cDNA was amplified by PCR using Taq DNA polymerase (Invitrogen) and two reporter sequence-specific primers. The PCR products were fluorescently labeled by primer extension with 6-arboxyfluorescein (6-FAM) 5'-labeled reporter sequence-specific primer (2 min at 95 C, 20 s at 68 C and 10 min at 72 C) and these products were digested with 5U of HpaI (New England Biolabs) for 2h at 37 C. The fragments were purified using Qiaquick PCR columns (Qiagen), analyzed on an ABI 3130xL genetic analyzer (Applied Biosystems) with peak positions identified by using a set of X-rhodamine (ROX)-labeled MapMarker1000 molecular weight standards (BioVentures). The raw capillary electrophoresis data was processed using Attagraph software (Attagene).
`O=C(O)C(F)(F)C(F)(F)C(F)(F)C(F)(F)C(F)(F)C(F)(F)C(F)(F)F`: the compound was called inactive.
Consider `O=S(=O)(O)C(F)(F)C(F)(F)C(F)(F)C(F)(F)C(F)(F)C(F)(F)F`, for which the outcome was inactive.
As for `[Cl][Sn]([c]1ccccc1)([c]1ccccc1)[c]1ccccc1`, the call was inactive.
As for `O=P(Oc1ccccc1)(Oc1ccccc1)Oc1ccccc1`, the outcome was inactive.
In the case of `CCCCOCN(C(=O)CCl)c1c(CC)cccc1CC`, the compound was classed as inactive.
